SMILES strings stand for the structures. The source made the active and inactive calls. How the source made its calls: active means hit-call score of the fitted dose curve at least 0.9, where 1 is the maximum; inactive means score below 0.9.

A short description of the test: CCTE_Shafer_MEA_dev_mutual_information_norm: CCTE's Neural Network Formation Assay for Mutual Information Normalization, Shafer Lab (AID 2284091).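 On AC50: potency is for a decrease in mutual information relative to DMSO.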 How it is done: CCTE_Shafer_MEA_dev assay is conducted using Axion Biosystems 48 well microelectrode array (MEA) plates and Maestro recording system. Each well of the MEA plate contains a grid of 16 microelectrodes embedded in the culture surface. Electrically active cells, such as neurons, can be cultured over the electrodes, and electrical activity in these cells can be recorded extracellularly. The spontaneous firing of neurons is captured from each electrode on a microsecond timescale providing both temporally and spatially precise data. […] The CCTE_Shafer_MEA_dev assay uses primary cultures of rat cortical neurons. Recordings are made on days post-plating 5, 7, 9 and 12. As these cultures mature over time, neural networks develop functional activity and form cohesive networks in which electrical activity can be highly coordinated. CCTE_Shafer_MEA_dev_mutual_information_norm is 1 of 19 assay components of the CCTE_Shafer_MEA_dev assay. It is a measure of shared information between electrodes during a recording in a microelectrode array (MEA) using Axion Biosystems Maestro 768 channel amplifier with the AxIS adaptive spike detector. To collapse across multiple recordings made on days post-plating 5, 7, 9 and 12, the trapezoidal area-under-the-curve of the component is calculated.Data from the assay component CCTE_Shafer_MEA_dev_mutual_information_norm was analyzed into 1 assay endpoint. This assay endpoint, CCTE_Shafer_MEA_dev_mutual_information_norm, was analyzed in the negative analysis fitting direction relative to DMSO as the negative control and baseline of activity. Using a type of functional reporter, gain or loss-of-signal activity can be used to understand electrical activity.
On the day prior to culture, each well was coated thoroughly with 150 uL of 0.05% polyethyleneimine (PEI, Sigma Cat P3143) in 50 mM HEPES (Sigma Cat H7523) at a pH of 8. The plate was incubated at 37C for one hour. PEI was rinsed out with 500 uL of sterile water three times. Plates were stored at 4C until the day of culture. This culture was plated at a seeding density of 1.5 x 10^5 cells/well on a 48-well MEA plate, prepared as described above. Cells were administered via a 25 uL media/laminin ([…]; Sigma Cat L2020-1MG) drop directly onto the microelectrode array, as adding the cells with the laminin results in better attachment than pre-coating with laminin. After 2 hours, an additional 475 uL of cortical media was added and the cells returned to the incubator. Exposure starts at day 0 of plating and is continued over twelve days of network development until the experiment is terminated. Cells are fed with fresh medium on DIV 5 and 9, following the recordings on those days. The entire volume of media in the well is exchanged and any vehicle or compound treatment is renewed. Complete details are found in OP-NHEERL/ISTD/SBB/TJS/2015-03-r0 (available on request, email shafer.tim@epa.gov). Measurement of the electrical activity is non-invasive, and recordings can be made from the same plate over multiple different days of the culture. In cortical neurons, this allows for the measurement of extracellular action potentials over the period during which networks form in the MEA plate.
Turning to `NC(O)(C(F)(F)F)C(F)(F)F`, the call was inactive.
On to `OCC(F)(F)C(F)(F)C(F)(F)C(F)(F)C(F)(F)C(F)(F)CO`, for which the result was inactive.
For the compound `CNS(=O)(=O)C(F)(F)C(F)(F)C(F)(F)C(F)(F)C(F)(F)C(F)(F)C(F)(F)C(F)(F)F`, the compound was called inactive.
In the case of `NC(=O)C(F)(F)C(F)(F)C(F)(F)C(F)(F)C(N)=O`, the result was inactive.
Regarding `O=S(=O)(O)CCC(F)(F)C(F)(F)C(F)(F)C(F)(F)C(F)(F)C(F)(F)C(F)(F)C(F)(F)F`, the call was inactive.
For `NC(=O)C(F)(F)C(F)(F)C(F)(F)C(F)F`, the compound was called inactive.
For the compound `OCC(F)(F)C(F)(F)C(F)(F)CO`, the compound was called inactive.
For the compound `C=CC(=O)OCCC(F)(F)C(F)(F)C(F)(F)C(F)(F)F`, the result was inactive.
Turning to `NC(=O)C(F)(F)C(F)(F)C(F)(F)F`, the compound was classed as inactive.
Turning to `O=S(=O)(O)CCC(F)(F)C(F)(F)C(F)(F)C(F)(F)F`, the compound was classed as inactive.
In the case of `O=C(O)C(F)(F)C(F)(F)C(F)(F)OC(F)(F)F`, the call was inactive.
On to `CO[Si](C)(CCC(F)(F)C(F)(F)C(F)(F)C(F)(F)C(F)(F)C(F)(F)F)OC`, for which the compound was called inactive.
`C=CC(=O)OCC(F)(F)C(F)(F)C(F)(F)COC(=O)C=C`: the AC50 was 1730 nM (active).
Consider `FC(F)(F)C(F)(F)C(F)(F)C(F)(F)C(F)(F)C(F)(F)C(F)(F)CCI`, for which the call was inactive.
Take `OCCCCC(F)(F)C(F)(F)C(F)(F)C(F)(F)F`: the compound was called inactive.
`OCC(F)(F)C(F)(F)C(F)(F)C(F)(F)C(F)(F)C(F)(F)C(F)(F)C(F)(F)CO`: the call was inactive.
Consider `OCC(O)CC(F)(F)C(F)(F)C(F)(F)C(F)(F)F` (centres undefined), for which the call was inactive.
Consider `CCN(CCO)S(=O)(=O)C(F)(F)C(F)(F)C(F)(F)C(F)(F)C(F)(F)C(F)(F)C(F)(F)C(F)(F)F`, for which the result was inactive.
Turning to `OC(O)C(F)(F)C(F)(F)F`, the call was inactive.

The values above are taken from PubChem BioAssay (EPA / NIEHS).
